From the supplement of paper PMC11732987, “Enantioselective OTUD7B fragment discovery through chemoproteomics screening and high-throughput optimisation” (Communications Chemistry, 2025)

What was measured:
Assay in all cases: log2 ratio of Biotin-Ahx-Ub-VS probe labelling (fragment/DMSO); higher = less target engagement (more negative = stronger competition), active = hit call of the paper (q ≤ 0.05, log2 ratio ≤ -1)
Settings in all cases: compound concentration: 200 uM; treatment time: 3 h
OTUD6B = target: T1, OTUD6B (UniProt Q8N6M0)
T1 sequence (whole entry): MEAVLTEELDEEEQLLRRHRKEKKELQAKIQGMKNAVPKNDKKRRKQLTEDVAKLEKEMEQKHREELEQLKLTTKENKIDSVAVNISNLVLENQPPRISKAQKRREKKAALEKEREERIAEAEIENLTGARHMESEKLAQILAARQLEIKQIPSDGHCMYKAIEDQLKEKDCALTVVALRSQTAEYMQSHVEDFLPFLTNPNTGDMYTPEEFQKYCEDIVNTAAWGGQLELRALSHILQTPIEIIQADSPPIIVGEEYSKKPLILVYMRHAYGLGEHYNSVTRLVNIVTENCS
How it was run: (§1)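 Fragment (200 µM) or vehicle was incubated for 3 h with triplicate HEK293T lysate samples of 495 µg, which were then treated with Biotin-Ahx-Ub-VS at 0.5 µM final for 1 h. Labelled DUBs were enriched on NeutrAvidin, digested with LysC and trypsin, and analysed by diaPASEF LC-MS/MS. Values are average log2 fragment/vehicle ratios from an unpaired t-test on global-median-normalised Spectronaut label-free quantities, using proteins with ≥2 unique peptides.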

OTUD7B = target: T2, OTUD7B (UniProt Q6GQQ9)
T2 sequence (whole entry): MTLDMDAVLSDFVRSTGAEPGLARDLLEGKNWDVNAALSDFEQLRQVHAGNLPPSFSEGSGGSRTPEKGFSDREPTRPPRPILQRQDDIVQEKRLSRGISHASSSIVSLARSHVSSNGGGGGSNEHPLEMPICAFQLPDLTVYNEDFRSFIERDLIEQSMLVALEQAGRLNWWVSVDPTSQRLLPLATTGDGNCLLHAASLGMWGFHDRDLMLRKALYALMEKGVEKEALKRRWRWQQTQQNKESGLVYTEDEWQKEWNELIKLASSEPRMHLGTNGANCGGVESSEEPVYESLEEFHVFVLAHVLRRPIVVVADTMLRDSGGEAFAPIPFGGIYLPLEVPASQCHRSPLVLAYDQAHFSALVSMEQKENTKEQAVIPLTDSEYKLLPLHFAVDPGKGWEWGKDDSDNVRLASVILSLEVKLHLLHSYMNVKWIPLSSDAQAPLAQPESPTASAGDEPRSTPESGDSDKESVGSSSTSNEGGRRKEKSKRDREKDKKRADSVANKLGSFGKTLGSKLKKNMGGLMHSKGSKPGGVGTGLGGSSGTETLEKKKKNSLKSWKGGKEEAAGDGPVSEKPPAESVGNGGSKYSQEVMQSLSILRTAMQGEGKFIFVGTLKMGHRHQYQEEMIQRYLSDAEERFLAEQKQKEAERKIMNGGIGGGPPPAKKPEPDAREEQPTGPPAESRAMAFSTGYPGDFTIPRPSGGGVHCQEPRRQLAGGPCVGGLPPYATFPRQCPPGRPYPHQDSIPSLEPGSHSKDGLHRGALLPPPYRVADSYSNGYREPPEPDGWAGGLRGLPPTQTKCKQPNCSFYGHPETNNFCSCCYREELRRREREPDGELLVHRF
How it was run: as §1

PRPF8 = PRPF8 (UniProt Q6P2Q9)
How it was run: as §1

PSMD7 = target: T3, PSMD7 (UniProt P51665)
T3 sequence (whole entry): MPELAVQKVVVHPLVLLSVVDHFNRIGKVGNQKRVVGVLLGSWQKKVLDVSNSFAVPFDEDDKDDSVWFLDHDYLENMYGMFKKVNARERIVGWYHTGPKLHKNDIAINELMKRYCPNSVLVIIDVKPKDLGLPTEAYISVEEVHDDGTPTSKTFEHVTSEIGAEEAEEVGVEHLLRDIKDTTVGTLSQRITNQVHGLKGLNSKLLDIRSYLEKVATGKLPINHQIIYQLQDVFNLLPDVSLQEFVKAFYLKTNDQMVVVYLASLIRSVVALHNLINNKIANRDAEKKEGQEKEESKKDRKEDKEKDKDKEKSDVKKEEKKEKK
How it was run: as §1

UCHL1 = UCHL1 (UniProt P09936)
How it was run: as §1

UCHL3 = target: T4, UCHL3 (UniProt P15374)
T4 sequence (whole entry): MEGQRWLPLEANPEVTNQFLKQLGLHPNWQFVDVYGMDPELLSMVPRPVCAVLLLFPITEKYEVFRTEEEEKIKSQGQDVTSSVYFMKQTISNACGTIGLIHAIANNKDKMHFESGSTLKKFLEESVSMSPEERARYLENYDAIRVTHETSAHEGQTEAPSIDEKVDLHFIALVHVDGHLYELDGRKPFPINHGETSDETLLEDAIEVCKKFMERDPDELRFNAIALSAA
How it was run: as §1

UCHL5 = target: T5, UCHL5 (UniProt Q9Y5K5)
T5 sequence (whole entry): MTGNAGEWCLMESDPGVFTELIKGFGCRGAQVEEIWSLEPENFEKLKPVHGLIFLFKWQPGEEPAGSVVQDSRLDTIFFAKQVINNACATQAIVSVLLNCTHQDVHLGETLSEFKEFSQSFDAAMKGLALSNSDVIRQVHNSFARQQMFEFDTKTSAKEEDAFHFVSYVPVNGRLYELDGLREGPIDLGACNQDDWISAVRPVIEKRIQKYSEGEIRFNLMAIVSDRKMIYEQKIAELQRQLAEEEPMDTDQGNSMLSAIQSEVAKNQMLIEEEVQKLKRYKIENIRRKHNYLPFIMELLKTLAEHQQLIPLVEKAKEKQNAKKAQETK
How it was run: as §1

USP10 = USP10 (UniProt Q14694)
How it was run: as §1

USP15 = target: T6, USP15 (UniProt Q9Y4E8)
T6 sequence (whole entry): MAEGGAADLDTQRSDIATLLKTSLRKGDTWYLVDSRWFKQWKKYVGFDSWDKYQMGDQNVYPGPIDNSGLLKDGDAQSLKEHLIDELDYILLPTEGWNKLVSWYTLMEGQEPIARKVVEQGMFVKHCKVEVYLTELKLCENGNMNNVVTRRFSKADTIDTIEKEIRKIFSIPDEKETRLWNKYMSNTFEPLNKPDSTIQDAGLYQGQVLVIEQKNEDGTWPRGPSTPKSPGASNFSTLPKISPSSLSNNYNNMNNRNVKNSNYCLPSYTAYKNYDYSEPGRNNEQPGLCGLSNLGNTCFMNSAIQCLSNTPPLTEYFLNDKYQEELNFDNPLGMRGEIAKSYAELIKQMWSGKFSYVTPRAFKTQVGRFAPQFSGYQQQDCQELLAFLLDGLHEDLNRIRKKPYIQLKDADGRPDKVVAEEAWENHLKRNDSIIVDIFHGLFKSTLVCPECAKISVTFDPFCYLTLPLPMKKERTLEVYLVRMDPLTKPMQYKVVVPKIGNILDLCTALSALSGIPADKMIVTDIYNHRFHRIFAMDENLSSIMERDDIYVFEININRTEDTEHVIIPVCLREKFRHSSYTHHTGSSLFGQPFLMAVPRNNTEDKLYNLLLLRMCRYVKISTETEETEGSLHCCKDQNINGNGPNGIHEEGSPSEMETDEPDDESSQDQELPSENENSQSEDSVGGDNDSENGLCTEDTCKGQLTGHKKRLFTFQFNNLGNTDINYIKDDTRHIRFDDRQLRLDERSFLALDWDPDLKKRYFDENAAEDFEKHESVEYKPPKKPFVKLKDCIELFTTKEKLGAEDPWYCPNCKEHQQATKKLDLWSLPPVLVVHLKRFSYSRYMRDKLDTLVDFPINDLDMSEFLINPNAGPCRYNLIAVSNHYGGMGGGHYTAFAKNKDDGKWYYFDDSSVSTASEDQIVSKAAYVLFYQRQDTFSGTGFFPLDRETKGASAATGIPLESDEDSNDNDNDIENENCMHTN
How it was run: as §1

USP16 = USP16 (UniProt Q9Y5T5)
How it was run: as §1

Measured: log2 ratio of Biotin-Ahx-Ub-VS probe labelling

USP10, sequence (Q14694 whole entry): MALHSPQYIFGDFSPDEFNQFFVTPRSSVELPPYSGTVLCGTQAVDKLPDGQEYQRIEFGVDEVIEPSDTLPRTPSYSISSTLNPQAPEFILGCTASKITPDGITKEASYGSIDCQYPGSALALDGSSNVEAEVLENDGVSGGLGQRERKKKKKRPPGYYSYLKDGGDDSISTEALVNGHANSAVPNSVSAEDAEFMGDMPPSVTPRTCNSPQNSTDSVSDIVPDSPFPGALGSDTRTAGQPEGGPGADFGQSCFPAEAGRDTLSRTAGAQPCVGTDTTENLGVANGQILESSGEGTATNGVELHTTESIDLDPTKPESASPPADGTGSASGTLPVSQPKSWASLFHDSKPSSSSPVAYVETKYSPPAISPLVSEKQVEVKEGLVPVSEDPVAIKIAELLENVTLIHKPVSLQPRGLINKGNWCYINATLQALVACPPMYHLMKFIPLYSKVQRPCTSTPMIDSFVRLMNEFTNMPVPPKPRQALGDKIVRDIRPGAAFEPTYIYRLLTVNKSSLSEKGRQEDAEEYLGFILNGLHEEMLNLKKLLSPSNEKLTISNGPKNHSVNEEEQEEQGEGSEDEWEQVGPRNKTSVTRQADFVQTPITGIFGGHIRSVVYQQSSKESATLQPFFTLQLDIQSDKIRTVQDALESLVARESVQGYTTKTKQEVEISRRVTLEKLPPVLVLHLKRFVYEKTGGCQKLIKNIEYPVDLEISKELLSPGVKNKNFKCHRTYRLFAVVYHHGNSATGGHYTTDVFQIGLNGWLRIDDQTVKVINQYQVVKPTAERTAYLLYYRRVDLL
USP16, sequence (Q9Y5T5 whole entry, looked up): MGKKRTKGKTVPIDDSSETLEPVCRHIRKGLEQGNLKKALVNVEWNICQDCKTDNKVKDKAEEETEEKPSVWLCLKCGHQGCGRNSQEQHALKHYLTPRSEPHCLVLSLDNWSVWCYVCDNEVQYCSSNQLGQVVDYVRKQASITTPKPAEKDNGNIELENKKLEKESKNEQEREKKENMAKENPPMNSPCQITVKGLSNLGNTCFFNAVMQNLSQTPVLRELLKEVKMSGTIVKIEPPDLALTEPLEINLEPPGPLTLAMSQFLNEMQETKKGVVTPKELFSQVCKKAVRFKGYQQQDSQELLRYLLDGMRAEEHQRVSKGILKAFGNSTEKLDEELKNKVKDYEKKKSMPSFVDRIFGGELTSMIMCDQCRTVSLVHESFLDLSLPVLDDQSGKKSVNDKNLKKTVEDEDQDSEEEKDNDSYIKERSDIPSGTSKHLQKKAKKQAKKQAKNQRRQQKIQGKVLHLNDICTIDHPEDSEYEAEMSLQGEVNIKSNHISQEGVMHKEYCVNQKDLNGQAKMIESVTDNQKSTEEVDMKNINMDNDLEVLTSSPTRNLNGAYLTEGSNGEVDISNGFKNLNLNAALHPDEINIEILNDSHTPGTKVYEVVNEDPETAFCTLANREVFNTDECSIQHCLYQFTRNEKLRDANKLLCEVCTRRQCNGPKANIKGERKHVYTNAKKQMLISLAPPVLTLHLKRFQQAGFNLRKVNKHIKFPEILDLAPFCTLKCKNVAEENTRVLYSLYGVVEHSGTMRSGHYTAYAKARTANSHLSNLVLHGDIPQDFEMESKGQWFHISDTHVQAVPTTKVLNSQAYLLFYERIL
UCHL1, sequence (P09936 whole entry, looked up): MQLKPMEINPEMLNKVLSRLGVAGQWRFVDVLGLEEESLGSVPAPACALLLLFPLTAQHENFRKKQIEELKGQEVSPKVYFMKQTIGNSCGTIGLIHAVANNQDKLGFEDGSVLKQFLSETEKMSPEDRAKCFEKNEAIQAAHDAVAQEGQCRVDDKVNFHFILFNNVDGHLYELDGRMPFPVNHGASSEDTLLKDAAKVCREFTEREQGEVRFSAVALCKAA

O=C(CCl)Nc1ccc(F)cc1Cl
inactive: OTUD6B -0.388 | OTUD7B -0.667 | PRPF8 0.079 | PSMD7 -0.115 | UCHL1 -1.44 | UCHL3 -0.112 | UCHL5 -0.49 | USP10 -0.129 | USP15 0.0309 | USP16 -0.265
